Results filed as inconclusive are left out. The source made the active and inactive calls. Unless noted, the call rests on the fitted dose curve; in most records, active means well fitted curve in the direction sought with a large enough effect in the repeat runs; inconclusive means weak or mixed curves; inactive means no such curve, though single readings can be large; an effect the other way counts as inactive or inconclusive.
What was measured:
[1] = qHTS assay for small molecules that induce genotoxicity in human embryonic kidney cells expressing luciferase-tagged ATAD5 (AID 651632); further: nearly all actives have a fitted effect of over 15% in size
Outline: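 Genotoxicity read-out via ATAD5-luciferase: HEK293T cells, 16 hr compound incubation at 37C, Amplite detection.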

[2] = qHTS assay for small molecule agonists of the p53 signaling pathway - cell viability (AID 651633; calls by dose curve;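 further: p53RE-bla HCT reporter cells with a stable beta-lactamase p53 reporter; series mostly up to about 83 µM; nearly all actives have a fitted effect of over 30% in size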)
Outline: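 Viability counter-read: CellTiter-Glo luminescence (30 min, room temperature) in the same p53RE-bla plates. These plates had been exposed to compounds for 16 h at 37 C.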

[3] = qHTS assay for small molecules that induce genotoxicity in human embryonic kidney cells expressing luciferase-tagged ATAD5 - cell viability (AID 651634; calls by dose curve; further: nearly all actives have a fitted effect of over 25% in size)
Outline: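 Live-cell protease activity (CellTiter-Fluor, fluorescence) indicates viability. HEK293T cells with luciferase-tagged ATAD5; 15.5 hr compound treatment at 37C.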

[4] = qHTS assay for small molecule disruptors of the mitochondrial membrane potential - cell viability (AID 720634; calls by dose curve;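 further: human HepG2 liver cancer cells; series mostly up to about 83 µM; nearly all actives have a fitted effect of over 20% in size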)
Outline: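 Human hepatoma HepG2 cells were treated for 1 hr with test chemicals, then given m-MPI dye and CellTiter-Glo. Cell viability reflects luminescence proportional to cellular ATP.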

[5] = qHTS assay for small molecule disruptors of the mitochondrial membrane potential (AID 720635)
Outline: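 Mitochondrial membrane potential tracked with Mito-MPS dye, red aggregates (ex 540/em 590 nm) against green monomers (ex 490/em 535 nm). Compound treatment 1 hr at 37C, dye 30 min in HepG2.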

[6] = qHTS assay to test for compound auto fluorescence at 590 nm (red) in HepG2 cells (AID 720674)
Outline: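 Red autofluorescence (Ex/Em 540/590 nm, Rose Bengal sodium equivalents) was measured in HepG2 cells, 2,000 per well in MEM plus 10% FBS, plated overnight at 37 C. Readings were taken 1 hr after adding 23 nL compound or DMSO, at 37 C and 5% CO2.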

[7] = qHTS assay to test for compound auto fluorescence at 535 nm (green) in HepG2 cells (AID 720675)
[8] = qHTS assay to test for compound auto fluorescence at 460 nm (blue) in HEK293 cells (AID 720678)
Outline: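 HEK293, 2,000 cells/well, 10% dialyzed FBS; attach 4-5 hr 37C; pin compound or DMSO; o/n 37C/5% CO2; fluorescence 405/460 nm; triamterene-equivalent units.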

[9] = qHTS assay to test for compound auto fluorescence at 590 nm (red) in HEK293 cells (AID 720679)
Outline: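 Intensity at 540nm excitation and 590nm emission is reported as Rose Bengal sodium-equivalent autofluorescence. Measurements followed overnight exposure (37C, 5% CO2) of HEK293 cells, 2,000 per well, to 23 nL compound.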

[10] = qHTS assay to test for compound auto fluorescence at 535 nm (green) in HEK293 cells (AID 720680)
[11] = qHTS assay to test for compound auto fluorescence at 535 nm (green) in HEK293 cell free culture (AID 720682)
Outline: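 Green-label autofluorescence (485 nm excitation, 535 nm emission) measured on compound added to cell-free culture medium (DMEM, 10% FBS). Output is expressed relative to fluorescein.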

[12] = qHTS assay to test for compound auto fluorescence at 590 nm (red) in HEK293 cell free culture (AID 720683)
Outline: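 Red-channel autofluorescence of compounds in culture medium (DMEM, 10% FBS), no cells, measured at 540/590 nm. Rose Bengal sodium is the reference fluorophore for equivalence.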

[13] = qHTS assay to test for compound auto fluorescence at 590 nm (red) in HepG2 cell free culture (AID 720684)
Outline: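 Plate contents were MEM with 10% FBS plus test compound or DMSO, no cells. Fluorescence was recorded with 540 nm excitation and 590 nm emission.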

[14] = qHTS assay to test for compound auto fluorescence at 460 nm (blue) in HepG2 cell free culture (AID 720685)
Outline: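 Compound (23 nL) or DMSO pinned into cell-free MEM with 10% FBS; blue fluorescence read at 405/460 nm excitation/emission, expressed as auto-fluorescence equivalency to triamterene.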

[15] = qHTS assay to test for compound auto fluorescence at 535 nm (green) in HepG2 cell free culture (AID 720686)
[16] = qHTS assay to test for compound auto fluorescence at 460 nm (blue) in HepG2 cells (AID 720687)
Outline: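 Blue-channel autofluorescence (Ex/Em 405/460 nm, triamterene-equivalent) was measured after 1 hr compound exposure at 37 C, 5% CO2. Cells were HepG2, plated overnight at 37 C in MEM plus 10% FBS.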

[17] = molecular target: Glucocorticoid receptor (Homo sapiens) (UniProt P04150); assay: qHTS assay to identify small molecule agonists of the glucocorticoid receptor (GR) signaling pathway (AID 720691; active means well fitted activation curve with a large enough effect in the signal ratio in the repeat runs, not every such curve was filed as active; the % refers to the signal ratio)
Outline: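 Beta-lactamase reporter activity, read as fluorescence intensity, was measured in GR-bla HeLa cells exposed to compounds for 18 h at 37 C and then loaded with LiveBLAzer B/G FRET substrate for 2 h at room temperature.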

[18] = molecular target: Glucocorticoid receptor (Homo sapiens) (UniProt P04150); assay: qHTS assay to identify small molecule antagonists of the glucocorticoid receptor (GR) signaling pathway (AID 720692; active means well fitted inhibition curve with a large enough effect in the signal ratio in the repeat runs, not every such curve was filed as active; the % refers to the signal ratio)
Outline: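 Fluorescence from cleaved LiveBLAzer B/G FRET substrate reports GRE-driven beta-lactamase in HeLa cells; compounds are tested against 5 nM dexamethasone (final) over 18 h at 37 C, substrate incubation 2 h at room temperature.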

[19] = qHTS assay to identify small molecule antagonists of the glucocorticoid receptor (GR) signaling pathway - cell viability counter screen (AID 720693); further: nearly all actives have a fitted effect of over 55% in size
[20] = qHTS assay for identifying genotoxic compounds that show differential cytotoxicity against isogenic chicken DT40 cell lines with known DNA damage response pathways - wild type cell line (AID 743012); further: potency means the concentration at half of the fitted maximal effect; nearly all actives have a fitted effect of over 60% in size
Outline: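 Quantitative HTS on parental DT40 cells: 40 h compound treatment at 37 C/5% CO2, with viability then determined by CellTiter-Glo luminescence. Values serve as the DNA repair-proficient reference for differential cytotoxicity.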

[21] = qHTS assay to identify small molecule antagonists of the androgen receptor (AR) signaling pathway using the MDA cell line - cell viability counter screen (AID 743041; further: nearly all actives have a fitted effect of over 45% in size)
Outline: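 R1881-driven MDA-kb2 AR-luc cells, 3,000/well, were dosed with library compounds for 16 h; cell health came from CellTiter-Fluor fluorescence in the reporter wells.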

[22] = qHTS assay to identify small molecule antagonists of the thyroid receptor (TR) signaling pathway - cell viability counter screen (AID 743064); further: nearly all actives have a fitted effect of over 50% in size
Outline: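 GH3.TRE-Luc rat pituitary cells dosed after 4 hr plating, co-stimulated with T3 at 1 nM final, incubated 23.5 h at 37 C. Viability measured in the same wells by CellTiter-Fluor fluorescence after 30 min further at 37 C.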

[23] = test system: thyroid hormone receptor (rat, GH3 cells); assay: qHTS assay to identify small molecule agonists of the thyroid receptor (TR) signaling pathway (AID 743066; calls by dose curve)
[24] = molecular target: Estrogen receptor (Homo sapiens) (UniProt P03372); assay: qHTS assay to identify small molecule antagonists of the estrogen receptor alpha (ER-alpha) signaling pathway (AID 743069; active means well fitted curve in the direction sought with a large enough effect in the signal ratio in the repeat runs, not every such curve was filed as active; the % refers to the signal ratio)
Outline: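 Compound effects are measured against 17beta-estradiol stimulation in HEK293 cells with a UAS-controlled beta-lactamase reporter for ER-alpha. Exposure lasts 18 hr at 37C; LiveBLAzer B/G FRET substrate follows for 2 hr at room temperature.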

[25] = molecular target: Estrogen receptor (Homo sapiens) (UniProt P03372); assay: qHTS assay to identify small molecule agonists of the estrogen receptor alpha (ER-alpha) signaling pathway (AID 743075; calls by dose curve)
[26] = molecular target: Estrogen receptor (Homo sapiens) (UniProt P03372); assay: qHTS assay to identify small molecule agonists of the estrogen receptor alpha (ER-alpha) signaling pathway using the BG1 cell line (AID 743079); further: nearly all actives have a fitted effect of over 20% in size
[27] = qHTS assay to identify small molecule antagonists of the estrogen receptor alpha (ER-alpha) signaling pathway using the BG1 cell line (AID 743080; calls by dose curve;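 further: BG1 cells stimulated with 17beta-estradiol alongside compound; series mostly up to about 70 µM; nearly all actives have a fitted effect of over 25% in size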)
Outline: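 BG1Luc4E2, endogenous ER-alpha, 4xERE-luc; 5 d charcoal-stripped FBS, phenol red free; 24 h plating; cpd + 17beta-estradiol 21.5 h, 37 C/5% CO2; CellTiter-Fluor viability 30 min, then ONE-Glo luciferase 30 min RT.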

[28] = molecular target: Aromatase (Homo sapiens) (UniProt P11511); assay: qHTS assay to identify aromatase inhibitors (AID 743083); further: series mostly up to about 70 µM; nearly all actives have a fitted effect of over 55% in size
[29] = qHTS assay to identify aromatase inhibitors - cell viability counter screen (AID 743084);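 further: cells stimulated with testosterone during compound exposure; nearly all actives have a fitted effect of over 55% in size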
[30] = qHTS assay to identify small molecule that activate the aryl hydrocarbon receptor (AhR) signaling pathway - cell viability counter screen (AID 743086);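 further: HepG2 liver cells carrying the AhR DRE luciferase reporter; series mostly up to about 70 µM; nearly all actives have a fitted effect of over 45% in size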
Outline: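 Cytotoxicity counter screen: CellTiter-Fluor signal (30 min, 37 C) in 4000 HepG2 cells/well carrying the DRE-luciferase reporter, following 24 h compound exposure at 37 C.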

[31] = molecular target: Acetylcholinesterase (Homo sapiens) (UniProt P22303); assay: Acetylcholinesterase (AChE) small molecule antagonists: fluorescence cell-based qHTS assay (AID 1347398; calls by dose curve; further: potency means the concentration at half of the fitted maximal effect; nearly all actives have a fitted effect of over 50% in size); details: Potency: AChE activity; outcome: AChE activity
Outline: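 Fluorimetric cell-based assay: intact SH-SY5Y cells, 30 min compound preincubation at 37 C, acetylthiocholine substrate with thiol probe Thiolite Green, 40 min RT development, fluorescence 490/520 nm.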

[32] = molecular target: Acetylcholinesterase (Homo sapiens) (UniProt P22303); assay: Acetylcholinesterase (AChE) small molecule antagonists: enzyme-based qHTS assay with human liver microsomes (AID 1347399; calls by dose curve; further: nearly all actives have a fitted effect of over 60% in size); details: Potency: qHTS inhibition; outcome: qHTS inhibition
Outline: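 Recombinant human AChE (50 mU/mL in the enzyme mix) and human liver microsomes (0.25 mg/mL final) were preincubated with compound and NADPH (0.25 mg/mL final) for 30 min at 37 C. Acetylthiocholine/DTNB was then added; thiocholine was read colorimetrically after 10 min at room temperature.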

Measured: Potency

Estrogen receptor (Homo sapiens), sequence (P03372 whole entry, looked up): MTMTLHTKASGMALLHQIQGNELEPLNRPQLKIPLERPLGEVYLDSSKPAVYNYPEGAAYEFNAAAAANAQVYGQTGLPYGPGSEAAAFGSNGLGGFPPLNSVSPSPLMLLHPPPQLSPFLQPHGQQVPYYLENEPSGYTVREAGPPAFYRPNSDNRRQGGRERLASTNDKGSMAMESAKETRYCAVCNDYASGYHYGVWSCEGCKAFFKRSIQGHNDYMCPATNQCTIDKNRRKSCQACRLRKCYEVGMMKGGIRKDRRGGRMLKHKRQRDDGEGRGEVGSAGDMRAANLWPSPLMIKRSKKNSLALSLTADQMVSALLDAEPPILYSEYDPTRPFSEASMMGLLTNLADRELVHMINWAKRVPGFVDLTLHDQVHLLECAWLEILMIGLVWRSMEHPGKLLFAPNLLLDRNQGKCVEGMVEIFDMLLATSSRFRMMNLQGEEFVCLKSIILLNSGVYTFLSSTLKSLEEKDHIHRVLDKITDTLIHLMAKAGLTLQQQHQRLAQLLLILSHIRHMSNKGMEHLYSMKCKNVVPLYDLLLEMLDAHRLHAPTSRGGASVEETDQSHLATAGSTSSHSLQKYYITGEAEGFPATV
Acetylcholinesterase (Homo sapiens), sequence (P22303 whole entry, looked up): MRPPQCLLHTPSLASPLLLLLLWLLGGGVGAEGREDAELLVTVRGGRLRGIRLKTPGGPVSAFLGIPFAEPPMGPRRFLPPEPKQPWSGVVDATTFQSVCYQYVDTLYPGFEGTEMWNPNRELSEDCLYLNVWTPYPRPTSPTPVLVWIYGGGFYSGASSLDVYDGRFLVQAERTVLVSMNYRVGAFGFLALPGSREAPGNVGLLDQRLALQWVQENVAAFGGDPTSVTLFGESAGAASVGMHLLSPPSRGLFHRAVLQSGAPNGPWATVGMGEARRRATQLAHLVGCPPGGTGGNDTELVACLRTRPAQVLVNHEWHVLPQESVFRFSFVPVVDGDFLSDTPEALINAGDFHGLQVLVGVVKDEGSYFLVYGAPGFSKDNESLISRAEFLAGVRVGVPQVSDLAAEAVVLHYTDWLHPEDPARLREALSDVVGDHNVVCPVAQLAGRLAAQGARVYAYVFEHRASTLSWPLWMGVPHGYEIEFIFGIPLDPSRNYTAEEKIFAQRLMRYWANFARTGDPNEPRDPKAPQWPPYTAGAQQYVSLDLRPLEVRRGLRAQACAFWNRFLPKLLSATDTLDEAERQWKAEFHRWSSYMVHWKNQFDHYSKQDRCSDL
Glucocorticoid receptor (Homo sapiens), sequence (P04150 whole entry, looked up): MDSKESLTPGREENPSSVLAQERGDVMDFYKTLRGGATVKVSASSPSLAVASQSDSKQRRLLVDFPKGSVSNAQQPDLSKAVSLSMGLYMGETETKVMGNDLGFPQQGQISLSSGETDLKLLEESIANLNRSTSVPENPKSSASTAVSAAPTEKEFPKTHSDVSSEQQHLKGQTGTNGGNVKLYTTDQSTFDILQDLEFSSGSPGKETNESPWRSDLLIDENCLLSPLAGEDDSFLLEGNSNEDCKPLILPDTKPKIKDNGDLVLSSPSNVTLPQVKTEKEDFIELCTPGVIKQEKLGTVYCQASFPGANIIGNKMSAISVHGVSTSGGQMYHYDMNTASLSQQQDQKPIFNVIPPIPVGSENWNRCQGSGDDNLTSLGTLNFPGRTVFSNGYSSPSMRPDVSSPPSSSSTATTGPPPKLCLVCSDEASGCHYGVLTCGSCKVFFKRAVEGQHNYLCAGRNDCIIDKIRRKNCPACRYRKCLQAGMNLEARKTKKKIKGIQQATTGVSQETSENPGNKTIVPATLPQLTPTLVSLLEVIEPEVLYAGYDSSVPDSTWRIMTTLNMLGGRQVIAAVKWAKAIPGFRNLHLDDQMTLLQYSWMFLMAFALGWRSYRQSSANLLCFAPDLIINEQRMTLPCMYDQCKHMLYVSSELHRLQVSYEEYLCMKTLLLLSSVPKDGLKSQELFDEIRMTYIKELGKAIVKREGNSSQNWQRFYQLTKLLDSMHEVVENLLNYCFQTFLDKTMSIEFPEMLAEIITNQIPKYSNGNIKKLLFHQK
Aromatase (Homo sapiens), sequence (P11511 whole entry, looked up): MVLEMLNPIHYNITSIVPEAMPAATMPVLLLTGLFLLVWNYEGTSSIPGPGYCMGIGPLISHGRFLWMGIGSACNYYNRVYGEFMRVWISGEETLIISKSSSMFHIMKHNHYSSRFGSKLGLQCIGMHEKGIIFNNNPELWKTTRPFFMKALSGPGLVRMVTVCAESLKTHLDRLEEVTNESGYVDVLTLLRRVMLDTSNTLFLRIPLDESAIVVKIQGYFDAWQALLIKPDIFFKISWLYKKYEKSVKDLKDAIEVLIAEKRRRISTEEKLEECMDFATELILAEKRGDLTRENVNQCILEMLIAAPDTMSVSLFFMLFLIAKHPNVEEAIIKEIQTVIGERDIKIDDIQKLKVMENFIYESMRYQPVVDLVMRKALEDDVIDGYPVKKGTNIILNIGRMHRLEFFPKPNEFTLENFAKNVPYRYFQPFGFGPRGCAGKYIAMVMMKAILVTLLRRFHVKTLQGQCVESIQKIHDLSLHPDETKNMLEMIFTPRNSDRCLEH

Cc1ccc2c(c1)[C@]13CCCC[C@@H]1[C@H](C2)N(C)CC3
active: [20] 26.6 µM
inactive: [1] | [2] | [3] | [4] | [5] | [6] | [7] | [8] | [9] | [10] | [11] | [12] | [13] | [14] | [15] | [16] | [17] | [18] | [19] | [21] | [22] | [23] | [24] | [25] | [26] | [27] | [28] | [29] | [30]

CN[C@H]1CC[C@@H](c2ccc(Cl)c(Cl)c2)c2ccc(S(N)(=O)=O)cc21
inactive: [32]
active: [31] 35.6 µM

Cc1ccc(CCn2c3c(c4cc(Cl)ccc42)CN(C)CC3)cn1
active: [31] 19.5 µM

Reference: PubChem BioAssay (Tox21)
